PI5P4K alpha inh = inhibitors of human PI5P4K alpha. P48426. PI5P4Kalpha enzyme, ADP-Glo luminescence, 60 min; active compounds read low. max response, %. 330,000 tested, 1.2% active. AID 652105; active = max response of -50% or lower; inconclusive = between -30% and -50%; inactive = -30% or higher; note: value at the top dose of about 77 µM; % is set by controls: 0 for no effect and ±100 for the full control effect
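ADP-Glo luminescence end-point after a 60 min room-temperature kinase reaction. PI5P4Kalpha and substrate in HEPES pH 7.4 buffer with EGTA, 0.1% CHAPS and 5% DMSO; ATP at 5 microM final.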
PLK1 PBD inh = inhibitors of human PLK1 polo-box domain binding | Potency, µM, for inactives: max response, negative = inhibition, hits mostly inhibitors | AID 720504 | 360,000 tested, 2.8% active | Plk1 PBD binding of FITC phosphopeptide, fluorescence polarization; note: potency is the fitted concentration of half-maximal effect; series mostly up to about 57 µM; % is set by controls: 0 for no effect and ±100 for the full control effect; nearly all actives have a fitted effect of over 65% in size
Rango-impB inh = prevents formation of the Rango-importin beta complex; Q14974; Rango CFP/YFP FRET sensor + importin beta, 45 min; Potency, µM (titrated, usually from 92.2 µM), without a hit: top-dose inhibition of complex formation; 340,000 tested, 0.031% active; AID 540263; calls by dose curve;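 note: potency is the fitted concentration of half-maximal effect; 0% = DMSO wells and 100% = buffer wells lacking importin beta; nearly all actives have a fitted effect of over 15% in size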
Target sequence (Q14974 whole entry, looked up): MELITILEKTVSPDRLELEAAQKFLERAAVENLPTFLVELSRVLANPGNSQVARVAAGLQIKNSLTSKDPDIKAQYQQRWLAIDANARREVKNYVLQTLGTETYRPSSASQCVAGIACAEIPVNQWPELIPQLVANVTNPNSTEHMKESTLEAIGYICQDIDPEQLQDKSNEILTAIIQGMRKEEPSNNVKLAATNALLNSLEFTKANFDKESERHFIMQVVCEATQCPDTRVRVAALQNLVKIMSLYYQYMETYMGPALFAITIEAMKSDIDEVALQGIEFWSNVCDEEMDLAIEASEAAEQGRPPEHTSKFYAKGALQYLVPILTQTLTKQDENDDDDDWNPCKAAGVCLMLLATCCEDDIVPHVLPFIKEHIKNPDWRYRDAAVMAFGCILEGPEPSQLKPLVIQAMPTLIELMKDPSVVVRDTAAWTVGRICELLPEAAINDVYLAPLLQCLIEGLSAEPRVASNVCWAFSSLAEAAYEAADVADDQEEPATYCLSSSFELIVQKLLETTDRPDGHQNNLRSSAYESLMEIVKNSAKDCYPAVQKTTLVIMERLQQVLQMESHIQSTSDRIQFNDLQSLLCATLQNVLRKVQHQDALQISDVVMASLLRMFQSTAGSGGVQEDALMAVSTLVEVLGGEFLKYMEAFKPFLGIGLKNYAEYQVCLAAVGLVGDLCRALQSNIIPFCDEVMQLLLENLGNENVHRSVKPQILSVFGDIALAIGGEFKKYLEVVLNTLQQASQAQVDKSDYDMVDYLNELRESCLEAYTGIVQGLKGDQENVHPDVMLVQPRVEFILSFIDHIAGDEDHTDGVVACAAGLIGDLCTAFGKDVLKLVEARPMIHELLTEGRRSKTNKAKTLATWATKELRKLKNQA
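FRET biosensor Rango (snurportin 1 IBB between N-terminal EYFP and C-terminal Cerulean), 50 nM in PBS/1 mM DTT/0.02% Tween-20/0.1% BSA, preincubated 5 min RT with compound; 0.125 microM importin beta added, 45 min RT, CFP/YFP FRET ratio read.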
Rango release inh = prevents RanGTP from dissociating the Rango-importin beta complex. Biochemical FRET Rango-importin beta, RanGTP-induced dissociation. 340,000 tested, 0.071% active. AID 540253. Potency, µM (doses to about 46.1 µM), for inactives: at the highest dose activity change, negative = inhibition; calls by dose curve; note: potency is the fitted concentration of half-maximal effect; % of control where 0% means no effect; nearly all actives have a fitted effect of over 45% in size
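Compounds sat 5 min at room temperature with 0.1 uM Rango biosensor plus 0.25 uM importin beta, then FRET pre-read. RanGTP-RCC1 (0.6 uM Ran, 2mM GTP, 0.2 uM RCC1) added for 45 min, and the CFP/YFP post-read measured blocked complex dissociation.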
KAT2A inh = GCN5L2 (KAT2A) acetyltransferase inhibition. 390,000 tested, 0.21% active. Potency, µM (highest dose often 58.9 µM), without a hit: at the top dose activity change, negative = inhibition, usual class: inhibitors. Q92830. GCN5L2 HAT assay, ThioGlo1 CoA-SH fluorescence; note: potency is the fitted concentration of half-maximal effect; % is set by controls: 0 for no effect and ±100 for the full control effect
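GCN5L2 (20 nM) in 50mM HEPES pH 7.5, 0.1mM EDTA, 0.01% Tween-20 preincubated 15 min with compounds at room temperature. Reaction started with H3(1-25) 75uM, acetyl-CoA 70uM, ThioGlo1 50uM; CoA-thiol fluorescence (Ex340/Em540) read at 0 and 20 min.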
VDR inhibitor = inhibitors of human vitamin D receptor; P11473; VDR-SRC2-3 peptide fluorescence polarization, 2 h; Potency, µM, without a hit: max response, negative = inhibition, usual class: inhibitors; 400,000 tested, 0.93% active; AID 504847; note: potency is the fitted concentration of half-maximal effect; % is set by controls: 0 for no effect and ±100 for the full control effect
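Fluorescence polarization assay measuring small-molecule disruption of VDR binding to the coregulator peptide SRC2-3. Compounds were pin-transferred (23 nl) into the reagent mix and incubated 2 h at room temperature before reading.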
* marks the source's active call; other numbers are inactive results; u = inconclusive; x = not tested or not shown. Most compounds without a hit are left out; they make up all but 3.6% or so of the library. Unless noted, calls come from the whole dose curve; as a rule, active = well fitted curve in the direction sought with a large enough effect; inconclusive = small, poorly fitted or top-dose-only effect, or another doubt; inactive = no such curve, though single readings can be large; an effect the other way counts as inactive or inconclusive.

SMILES | PI5P4K alpha inh | PLK1 PBD inh | Rango-impB inh | Rango release inh | KAT2A inh | VDR inhibitor
CC(=O)c1ccc(NC(=O)CCCc2nc(-c3cccc(C)c3)no2)cc1 | x | x | x | x | 0% | 13%
Cc1ccc(CSc2nc3ccc(NC(=O)C(C)C)cc3s2)cc1 | x | x | x | x | -9% | -7%
O=CNc1cc(-c2cccc(F)c2)cn2c(-c3ccc(F)cc3)cnc12 | -23 | -23% | x | x | x | x
CC(/C=C\c1ccccc1)=C/C(=O)O | -5 | 5% | 2% | 9% | -18% | -10%
Cc1cc(C)c2nc(C)cc(N/N=C/c3ccc(O)cc3)c2c1 | -15 | -21% | u | 15µM* | -11% | 5%
CCc1ccc(C(=O)NNC(=O)OC)cc1 | -22 | 9.5µM* | 2% | 1% | 0% | u
CCc1ccc(OC2=NS(=O)(=O)c3ccccc32)cc1 | -4 | 12µM* | -2% | -3% | -7% | -4%
Cc1cc(C)c2nc(N3C(=O)C(O)=C(C(=O)c4ccco4)C3c3ccc(O)cc3)sc2c1 (stereo not drawn) | -65* | 19µM* | u | 26µM* | u | 79µM*
NS(=O)(=O)c1ccc(CCNC(=O)CSc2ccsc2[N+](=O)[O-])cc1 | -67* | -26% | -2% | -17% | -2% | -14%
COc1cc(/C=C(/C#N)C(=O)c2c(C)[nH]c3ccccc23)ccc1OCC#N | 2 | 0% | -1% | 0% | -29% | -20%
CCOC(=O)c1c(S(=O)(=O)N2CCC(C(=O)NCc3cccc(C)c3)CC2)c(C)n(C)c1C | x | x | x | x | 4% | 7%
COc1cccc(OCCOc2ccc(/C=C3\C(=N)N4N=C(S(C)(=O)=O)SC4=NC3=O)cc2OC)c1 | -14 | u | 0% | 3% | -17% | 17%
CCCOc1ccc(-c2nonc2NC(=O)c2oc3ccc(Cl)cc3c2C)cc1OCCC | x | x | x | x | -5% | 3%
Cc1ccc(-n2c(=O)c3c(cnn3C)n(Cc3ccc(Cl)cc3)c2=O)cc1 | x | x | x | x | -6% | 89µM*
Cc1ccc(C(=O)c2cn(Cc3cccc(Cl)c3)c3nc(C)ccc3c2=O)cc1 | x | x | x | x | -9% | -4%
Cc1ccc2c(=O)cc(C(=O)Nc3cccc(C(F)(F)F)c3)oc2c1C | x | x | x | x | -6% | -3%
COc1ccc(N2C(=O)CC(Sc3nnc(-c4ccccc4F)n3C)C2=O)cc1 (stereo not drawn) | 0 | 24µM* | 1% | 2% | -7% | -18%
COc1ccc(-c2cc(NC=O)c3ncc(-c4ccc(OC)c(OC)c4)n3c2)cc1 | -51* | -21% | x | x | x | x
O=C(c1ccccc1)c1ccc(O)c(O)c1O | -91* | 0% | 3% | -19% | x | 8%
O=S(=O)(c1ccccc1Cl)N1CCN(c2nc(-c3ccccc3)nc3ccccc23)CC1 | x | x | x | x | x | -17%
Cc1cc(/C=C2\SC(=S)NC2=O)c(C)n1-c1ccc(O)cc1 | -83* | -18% | u | u | -9% | -1%
Cc1sc(NC(=O)CCC(=O)O)c(C(N)=O)c1-c1ccccc1 | -28 | 13µM* | -1% | 11% | -5% | u
COC(=O)c1ccc2nc(-c3ccc(F)cc3)c(Cc3cccc(F)c3)n2c1 | -1 | 17% | x | x | x | x
CCOc1ccc(CNS(=O)(=O)c2cc3c(cc2C)NC(=O)CO3)cc1OC | x | x | x | x | 1% | 1%
COc1ccc(Nc2cnn(-c3nc4ccccc4s3)c(=O)c2Cl)cc1 | -7 | 12µM* | 3% | 12% | 0% | u
SMILES | PI5P4K alpha inh | PLK1 PBD inh | Rango-impB inh | Rango release inh | KAT2A inh | VDR inhibitor
O=C(CSC(=O)c1ccccc1)Nc1ccccc1F | -14 | 3.4µM* | -1% | 0% | -22% | 79µM*
Cc1ccc(/C=C/c2onc(C)c2S(=O)(=O)N2CCC(C(=O)N3CC(C)Oc4ccccc43)CC2)cc1 (stereo not drawn) | x | x | x | x | -2% | 9%
Cc1cc(C)n(-c2ccc(Oc3ccccc3)c(S(=O)(=O)O)c2)n1 | -10 | x | 2% | 2% | -1% | 4%
O=c1c(Cl)c(N2CCCCC2)cnn1-c1nc2ccccc2[nH]1 | -7 | -1% | -5% | -14% | -20% | -3%
S=c1[nH]nc(Nc2cccc(Cl)c2)s1 | -55* | -22% | -2% | 6% | 22µM* | -1%
CCCCNS(=O)(=O)c1ccc2nc(-c3cccnc3)cc(C(=O)NCCC)c2c1 | x | x | x | x | -4% | -4%
O=C(Cc1ccc(Cl)cc1)NNC(=O)c1cnccn1 | -10 | 30µM* | -1% | -3% | -1% | -18%
Cc1cc(O)c(C(C)C)cc1N=Cc1ccccc1O | -2 | 10% | -4% | 1% | -5% | 40µM*
CCOC(=O)C(CC)Sc1nc2c(c(=O)[nH]c(=O)n2C)n1C/C=C(/C)Cl (stereo not drawn) | -53* | 2.7µM* | -1% | 4% | -5% | 32µM*
COc1cc(/C=C2\C(=N)N3N=C(C)SC3=NC2=O)cc(OC)c1OCCOc1ccccc1C | -16 | u | u | u | u | u
CCOC(=O)CC(NC(=O)CCc1c(C)nc2c(c(C)nn2-c2ccc(C)c(C)c2)c1C)c1ccc(C)cc1 (stereo not drawn) | x | x | x | x | -4% | 12%
CNc1ccc(S(=O)(=O)NCC(=O)NCCCc2ccccc2)cc1[N+](=O)[O-] | 4 | 6µM* | 5% | 1% | -5% | u
Cc1ccc(-c2nnc(SCc3ccccc3F)o2)cc1 | x | 21µM* | -3% | -13% | -1% | -26%
C[C@H](NC(=O)CNC(=O)[C@@H](NC(=O)[C@H](Cc1ccccc1)NC(=O)CNC(=O)CNC[C@@H](N)Cc1ccccc1)[C@@H](C)O)C(=O)N[C@@H](CCCN=C(N)N)C(=O)N[C@@H](CCCCN)C(=O)N[C@@H](CO)C(=O)N[C@@H](C)C(=O)N[C@@H](CCCN=C(N)N)C(=O)N[C@@H](CCCCN)C(N)=O | x | x | x | x | -3% | -4%
Cn1c(Cc2ccccc2)nnc1SCC(=O)c1ccc(Br)s1 | -5 | 21µM* | 0% | 2% | -5% | -28%
Cc1ccccc1NC(=O)c1c(NC(=O)C(F)(F)F)sc2c1CCCCC2 | x | x | x | x | -1% | u
CCOC(=O)c1ccc(OS(=O)(=O)c2ccccc2)c(OC)c1 | -3 | 27µM* | -6% | 2% | -6% | u
C=C(C(=O)OC)C(NC(=O)OC)c1ccccc1 (stereo not drawn) | x | x | x | x | x | 2%
COc1cc(-c2ccc(Nc3ccccc3C(=O)O)c(OC)c2)ccc1Nc1ccccc1C(=O)O | -89* | 17µM* | -6% | -3% | -4% | u
CCc1cc2c(cc3c(=O)n(CC(=O)NC4CCC(C)CC4)ncn32)s1 (stereo not drawn) | x | x | x | x | -6% | 9%
COc1cc(NC(=O)c2cccc(Cl)c2)c(OC)cc1NC(=O)CN1CCOCC1 | 7 | -4% | -1% | -17% | -4% | -4%
Fc1ccc(C2CC(c3ccco3)=NN2c2ccccc2)cc1 (stereo not drawn) | 10 | 2% | 1% | -5% | -10% | -4%
COc1ccc(CN(C)C2CCCCC2)cc1 | x | 24µM* | 2% | -8% | -5% | u
COc1ccccc1/C=C/C(=O)c1ccccc1 | 2 | -12% | 4% | 25% | -8% | 79µM*
COc1ccc(CCNC(=O)c2cc(Nc3cc(C)cc(C)c3)nc3ccccc23)cc1OC | x | x | x | x | -18% | -4%
COc1cc(Cl)c(C)cc1NC(=O)c1cc(CN2CCOCC2)on1 | x | x | x | x | 0% | 6%
O=C(NCc1ccccn1)C1(C(F)(F)F)C/C(=C\Cc2ccccc2)CCCO1 (stereo not drawn) | x | x | x | x | x | -2%

Compound activity (PubChem)
